Targets include AIF1L (UniProt Q9BQI0); B4GALNT4 (UniProt Q76KP1); CCT2 (UniProt P78371); CCT4 (UniProt P50991); MEPE (UniProt Q9NQ76); SF3B1 (UniProt O75533); SMC4 (UniProt Q9NTJ3); SNU13 (UniProt P55769); TPPP3 (UniProt Q9BW30); TRIM28 (UniProt Q13263); XRCC5 (UniProt P13010).
What all share (assay): cross-linking mass spectrometry
What all share (settings): DSSO, not determined

UniProt P78371, sequence (P78371 whole entry): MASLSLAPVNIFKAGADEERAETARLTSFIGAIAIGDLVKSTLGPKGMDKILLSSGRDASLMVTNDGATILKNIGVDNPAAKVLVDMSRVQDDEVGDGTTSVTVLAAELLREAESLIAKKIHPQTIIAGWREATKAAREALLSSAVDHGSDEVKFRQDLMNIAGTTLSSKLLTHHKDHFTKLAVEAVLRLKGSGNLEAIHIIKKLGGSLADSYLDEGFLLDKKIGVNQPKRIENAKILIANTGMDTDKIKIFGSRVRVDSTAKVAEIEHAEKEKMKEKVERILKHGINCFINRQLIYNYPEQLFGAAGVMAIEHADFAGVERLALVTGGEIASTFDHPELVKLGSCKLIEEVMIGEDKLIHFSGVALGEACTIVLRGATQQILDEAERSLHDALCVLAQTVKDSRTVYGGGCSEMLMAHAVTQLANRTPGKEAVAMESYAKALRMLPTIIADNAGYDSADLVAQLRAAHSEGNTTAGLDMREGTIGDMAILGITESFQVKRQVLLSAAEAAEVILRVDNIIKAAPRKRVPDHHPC
UniProt Q9BQI0, sequence (Q9BQI0 whole entry): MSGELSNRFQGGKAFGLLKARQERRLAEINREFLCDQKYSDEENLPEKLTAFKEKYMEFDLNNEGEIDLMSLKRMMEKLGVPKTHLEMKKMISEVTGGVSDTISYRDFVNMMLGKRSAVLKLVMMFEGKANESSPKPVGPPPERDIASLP
CCT4, sequence (P50991 whole entry): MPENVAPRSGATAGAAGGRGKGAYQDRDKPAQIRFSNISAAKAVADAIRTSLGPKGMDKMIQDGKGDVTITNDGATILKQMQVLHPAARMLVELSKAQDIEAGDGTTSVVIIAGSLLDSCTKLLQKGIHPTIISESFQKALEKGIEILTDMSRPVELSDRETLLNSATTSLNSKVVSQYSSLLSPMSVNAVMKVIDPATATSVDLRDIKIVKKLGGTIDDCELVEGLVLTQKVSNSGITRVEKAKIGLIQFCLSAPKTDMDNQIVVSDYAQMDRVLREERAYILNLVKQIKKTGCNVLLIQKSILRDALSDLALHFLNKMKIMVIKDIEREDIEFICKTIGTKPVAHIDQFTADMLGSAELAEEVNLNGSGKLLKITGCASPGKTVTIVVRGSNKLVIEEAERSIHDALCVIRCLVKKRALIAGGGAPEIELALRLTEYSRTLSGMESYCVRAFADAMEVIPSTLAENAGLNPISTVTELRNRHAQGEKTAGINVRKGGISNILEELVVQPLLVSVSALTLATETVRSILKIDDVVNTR
CCT4, P50991, sequence (P50991 whole entry): as above
XRCC6, sequence (P12956 whole entry): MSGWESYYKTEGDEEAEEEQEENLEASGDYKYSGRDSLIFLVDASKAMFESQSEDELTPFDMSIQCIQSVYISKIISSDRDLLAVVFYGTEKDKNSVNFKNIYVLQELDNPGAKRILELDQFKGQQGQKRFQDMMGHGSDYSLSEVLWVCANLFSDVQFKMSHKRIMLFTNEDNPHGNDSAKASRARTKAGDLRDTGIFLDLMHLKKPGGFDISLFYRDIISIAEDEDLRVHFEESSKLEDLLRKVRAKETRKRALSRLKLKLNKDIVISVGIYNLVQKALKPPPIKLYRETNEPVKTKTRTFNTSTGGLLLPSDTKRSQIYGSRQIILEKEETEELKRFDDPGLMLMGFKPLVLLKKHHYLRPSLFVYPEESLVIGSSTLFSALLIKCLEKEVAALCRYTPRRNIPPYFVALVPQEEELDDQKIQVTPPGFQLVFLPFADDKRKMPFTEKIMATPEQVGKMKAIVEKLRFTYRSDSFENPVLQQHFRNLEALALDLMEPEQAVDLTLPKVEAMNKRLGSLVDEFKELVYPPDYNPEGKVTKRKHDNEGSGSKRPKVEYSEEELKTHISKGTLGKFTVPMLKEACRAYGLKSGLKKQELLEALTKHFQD
UniProt O75533, sequence (O75533 whole entry): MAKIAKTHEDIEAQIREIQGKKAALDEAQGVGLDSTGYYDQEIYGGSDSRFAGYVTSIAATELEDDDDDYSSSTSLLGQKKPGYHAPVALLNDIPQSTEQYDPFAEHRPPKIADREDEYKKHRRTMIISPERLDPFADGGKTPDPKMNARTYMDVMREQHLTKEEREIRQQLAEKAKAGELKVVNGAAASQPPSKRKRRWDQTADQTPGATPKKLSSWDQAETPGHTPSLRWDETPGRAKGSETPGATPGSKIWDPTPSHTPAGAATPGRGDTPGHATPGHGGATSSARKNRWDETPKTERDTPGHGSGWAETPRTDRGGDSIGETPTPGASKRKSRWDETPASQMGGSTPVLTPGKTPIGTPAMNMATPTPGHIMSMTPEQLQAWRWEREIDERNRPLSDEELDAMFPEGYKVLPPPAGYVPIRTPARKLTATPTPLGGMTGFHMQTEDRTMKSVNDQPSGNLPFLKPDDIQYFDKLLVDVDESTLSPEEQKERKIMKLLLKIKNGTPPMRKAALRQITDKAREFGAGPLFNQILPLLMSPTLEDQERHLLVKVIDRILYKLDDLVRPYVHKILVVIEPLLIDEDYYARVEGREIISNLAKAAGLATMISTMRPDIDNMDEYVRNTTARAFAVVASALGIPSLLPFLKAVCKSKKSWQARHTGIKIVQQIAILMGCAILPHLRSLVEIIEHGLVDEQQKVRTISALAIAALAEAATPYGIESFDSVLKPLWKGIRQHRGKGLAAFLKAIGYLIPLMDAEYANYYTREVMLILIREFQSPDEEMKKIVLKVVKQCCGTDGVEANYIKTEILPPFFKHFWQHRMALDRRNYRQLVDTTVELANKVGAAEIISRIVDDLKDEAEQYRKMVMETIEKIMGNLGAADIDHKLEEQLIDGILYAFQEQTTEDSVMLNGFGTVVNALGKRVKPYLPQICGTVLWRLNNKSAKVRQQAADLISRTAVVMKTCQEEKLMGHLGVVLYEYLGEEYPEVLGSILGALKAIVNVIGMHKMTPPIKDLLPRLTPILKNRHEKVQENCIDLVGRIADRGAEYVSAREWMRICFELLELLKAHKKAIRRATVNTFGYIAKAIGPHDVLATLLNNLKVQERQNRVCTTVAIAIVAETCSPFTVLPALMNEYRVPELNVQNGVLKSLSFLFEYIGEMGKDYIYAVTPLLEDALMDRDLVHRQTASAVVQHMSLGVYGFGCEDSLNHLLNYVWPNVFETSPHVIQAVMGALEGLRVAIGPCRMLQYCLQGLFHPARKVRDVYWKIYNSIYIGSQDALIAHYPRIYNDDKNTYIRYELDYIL
VIM, sequence (P08670 whole entry): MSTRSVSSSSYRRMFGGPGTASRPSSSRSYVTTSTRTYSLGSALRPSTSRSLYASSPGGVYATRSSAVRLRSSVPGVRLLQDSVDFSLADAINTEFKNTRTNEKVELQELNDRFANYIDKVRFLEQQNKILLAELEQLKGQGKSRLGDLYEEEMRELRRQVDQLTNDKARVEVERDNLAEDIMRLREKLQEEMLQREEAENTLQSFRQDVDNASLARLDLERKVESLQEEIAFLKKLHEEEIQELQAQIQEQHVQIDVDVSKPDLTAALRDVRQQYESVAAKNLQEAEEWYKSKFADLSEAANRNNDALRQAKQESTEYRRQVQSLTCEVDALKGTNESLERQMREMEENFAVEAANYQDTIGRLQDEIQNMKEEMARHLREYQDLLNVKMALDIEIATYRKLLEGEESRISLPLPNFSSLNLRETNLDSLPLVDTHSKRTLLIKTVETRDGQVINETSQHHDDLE
NOP56, sequence (O00567 whole entry): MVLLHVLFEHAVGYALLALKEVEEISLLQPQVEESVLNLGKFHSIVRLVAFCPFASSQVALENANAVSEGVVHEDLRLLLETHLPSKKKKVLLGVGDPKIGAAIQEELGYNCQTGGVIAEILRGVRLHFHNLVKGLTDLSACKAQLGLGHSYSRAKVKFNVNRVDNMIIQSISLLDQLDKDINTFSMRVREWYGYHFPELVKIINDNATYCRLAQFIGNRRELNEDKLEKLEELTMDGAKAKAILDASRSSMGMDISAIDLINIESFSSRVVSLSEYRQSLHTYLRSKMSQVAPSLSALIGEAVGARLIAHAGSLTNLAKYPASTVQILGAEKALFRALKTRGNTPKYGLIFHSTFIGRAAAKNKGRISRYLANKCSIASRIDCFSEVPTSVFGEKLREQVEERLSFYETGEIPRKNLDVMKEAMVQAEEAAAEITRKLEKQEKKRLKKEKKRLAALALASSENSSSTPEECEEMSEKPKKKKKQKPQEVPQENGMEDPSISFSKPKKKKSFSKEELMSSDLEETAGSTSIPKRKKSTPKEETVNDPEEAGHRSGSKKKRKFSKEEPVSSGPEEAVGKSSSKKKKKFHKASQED
UniProt Q9NQ76, sequence (Q9NQ76 whole entry): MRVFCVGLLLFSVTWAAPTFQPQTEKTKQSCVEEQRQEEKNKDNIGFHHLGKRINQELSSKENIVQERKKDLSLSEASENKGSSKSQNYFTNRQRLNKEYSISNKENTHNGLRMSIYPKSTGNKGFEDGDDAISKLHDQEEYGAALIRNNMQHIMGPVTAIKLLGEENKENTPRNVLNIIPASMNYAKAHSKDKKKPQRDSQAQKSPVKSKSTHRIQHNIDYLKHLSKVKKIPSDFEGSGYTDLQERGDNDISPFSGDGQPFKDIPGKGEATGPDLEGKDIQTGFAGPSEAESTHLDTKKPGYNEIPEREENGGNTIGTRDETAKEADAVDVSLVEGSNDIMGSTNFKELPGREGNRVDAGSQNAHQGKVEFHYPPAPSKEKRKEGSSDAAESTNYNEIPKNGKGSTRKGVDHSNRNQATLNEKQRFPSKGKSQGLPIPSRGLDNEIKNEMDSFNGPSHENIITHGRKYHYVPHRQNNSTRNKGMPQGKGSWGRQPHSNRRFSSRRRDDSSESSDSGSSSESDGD
UniProt Q9BW30, sequence (Q9BW30 whole entry): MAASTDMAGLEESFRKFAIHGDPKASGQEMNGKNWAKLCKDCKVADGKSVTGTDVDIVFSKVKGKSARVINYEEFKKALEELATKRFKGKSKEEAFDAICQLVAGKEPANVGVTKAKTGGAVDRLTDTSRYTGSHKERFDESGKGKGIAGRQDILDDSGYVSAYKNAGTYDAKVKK

Turning to CLEC4F, Q8N1N0, the cross-linked residues result in the test with AIF1L was “K474 - K129”. In the case of EPRS1, P07814, in the test with B4GALNT4, the cross-linked residues result was “K300 - K232”. Consider CCT4, P50991, for which the cross-linked residues result in the test with CCT2 is “K21 - K522”. In the case of TCP1, P17987, in the test with CCT4, the cross-linked residues result is reported as “K126 - K55”. With EPHX2, P34913, the cross-linked residues entry with MEPE is recorded as “K55 - K369”. In the case of HTATSF1, O43719, the cross-linked residues result with SF3B1 is listed as “K297 - K333”. As for SMC2, O95347, the cross-linked residues entry with SMC4 is given as “K580 - K731”. NOP56, O00567: the cross-linked residues entry with SNU13 is reported as “K396 - K86”.

VIM, P08670: the cross-linked residues result in the test with TPPP3 is reported as “K223 - K48”. In the case of BCL9, O00512, in the test with TRIM28, the cross-linked residues result was “K1244 - K289”. As to XRCC6, P12956, the cross-linked residues entry with XRCC5 was “K317 - K282”.
